Results from PubChem BioAssay.
Entries with a potency or affinity are not part of this list. Calls of active or inactive are those of the source.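 How the source made its calls: active means signal drop whose fitted half-maximal concentration is at most twice the top valid dose, in every test run; inconclusive means mixed calls across runs, poor fit, or flat 30 to 70% inhibition; inactive means wrong direction, flat within 30%, or potency beyond limit.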

Assay: cytotoxicity in PAX8-dependent RMG-1 cells, dose response, cell-based, cherry-pick (AID 687029);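 further: cells exposed to compound for 96 hours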
Conditions: RMG-1 viability, CellTiterGlo ATP luminescence, 96 h; series mostly up to 35 µM; activity change, negative = inhibition: at the top concentration

| Compound | activity change, negative = inhibition | outcome |
| --- | --- | --- |
| C[C@H]1CCCCO[C@H](CN(C)Cc2ccc(Cl)c(Cl)c2)[C@@H](C)CN([C@@H](C)CO)C(=O)c2cc(NC(=O)Nc3ccc(F)cc3)ccc2O1 | 4.9% (inactive) | – |
| C[C@@H]1CN([C@@H](C)CO)C(=O)c2c(c3ccccc3n2C)-c2ccccc2CO[C@H]1CN(C)C(=O)Nc1ccc2c(c1)OCO2 | 18.6% (inactive) | – |
| C[C@@H]1CCCCO[C@H](CN(C)Cc2ccc(C(F)(F)F)cc2)[C@H](C)CN([C@@H](C)CO)C(=O)c2cc(NC(=O)Nc3ccc(F)cc3)ccc2O1 | 8.59% (inactive) | – |
| C[C@H](CO)N1C[C@H](C)[C@H](CN(C)S(=O)(=O)c2cccs2)OCCCC[C@H](C)Oc2ccc(NC(=O)NC3CCCCC3)cc2C1=O | 18.3% (inactive) | – |
| C[C@H]1CCCCO[C@@H](CN(C)S(=O)(=O)c2cccs2)[C@@H](C)CN([C@@H](C)CO)C(=O)c2cc(NC(=O)NC3CCCCC3)ccc2O1 | 33.1% (inactive) | – |
| C[C@@H]1CN([C@H](C)CO)C(=O)c2cc(NS(=O)(=O)c3ccc(F)cc3)ccc2O[C@@H]1CN(C)Cc1ccc(C(F)(F)F)cc1 | 17.4% (inactive) | – |
| C[C@@H]1CCCCO[C@H](CN(C)C(=O)Cc2ccccc2)[C@H](C)CN([C@@H](C)CO)C(=O)c2cc(NC(=O)Nc3ccc(C(F)(F)F)cc3)ccc2O1 | 24.1% (inactive) | – |
| C[C@H](CO)N1C[C@H](C)[C@@H](CN(C)C(=O)NC2CCCCC2)Oc2cc(C#Cc3ccc(F)cc3)ccc2S1(=O)=O | 18.6% (inactive) | – |
| C[C@@H]1CCCCO[C@H](CN(C)C)[C@H](C)CN([C@H](C)CO)C(=O)c2cc(NC(=O)Nc3cccc4ccccc34)ccc2O1 | 2.04% (inactive) | – |
| C[C@@H]1CCCCO[C@@H](CN(C)S(=O)(=O)c2ccc(Cl)cc2)[C@H](C)CN([C@@H](C)CO)C(=O)c2cc(NS(=O)(=O)c3ccc(Cl)cc3)ccc2O1 | 13.5% (inactive) | – |
| C[C@H](CO)N1C[C@H](C)[C@@H](CN(C)Cc2ccc(Oc3ccccc3)cc2)OCc2ccccc2-c2c(n(C)c3ccccc23)C1=O | 24.8% (inactive) | – |
| C[C@@H]1CN([C@@H](C)CO)C(=O)c2cc(NC(=O)Nc3ccc4c(c3)OCO4)ccc2O[C@@H]1CN(C)C(=O)Nc1ccc(C(F)(F)F)cc1 | -27.9% (inactive) | – |
| C[C@@H]1CN([C@@H](C)CO)C(=O)c2cc(NS(=O)(=O)c3ccccc3)ccc2O[C@@H](C)CCCCO[C@@H]1CN(C)Cc1ccc(C(F)(F)F)cc1 | 27.3% (inactive) | – |
| C[C@@H]1CN([C@@H](C)CO)C(=O)Cc2cc(NC(=O)Nc3ccc(C(F)(F)F)cc3)ccc2O[C@H]1CN(C)S(=O)(=O)c1ccc(F)cc1 | 21.8% (inactive) | – |
| C[C@@H]1CCCCO[C@H](CN(C)Cc2ccc(C(F)(F)F)cc2)[C@H](C)CN([C@H](C)CO)C(=O)c2cc(NC(=O)Nc3ccc(F)cc3)ccc2O1 | 5.18% (inactive) | – |
| CN1c2ccc(C#Cc3cccnc3)cc2[C@@H]2[C@@H](CCN2C(=O)Cc2cccnc2)[C@@H]1CO | 8.76% (inactive) | – |
| COc1ccc(NC(=O)Nc2ccc3c(c2)C(=O)N([C@@H](C)CO)C[C@@H](C)[C@@H](CN(C)Cc2ccc(C(F)(F)F)cc2)OCCCC[C@@H](C)O3)cc1 | 16.3% (inactive) | – |
| O=C(Nc1ccc(C(F)(F)F)cc1)N1C[C@@H]2N[C@H](C1)C2c1ccc(-c2ccccc2)cc1 (stereo not given in full) | – | inactive |
| C[C@H]1CN([C@@H](C)CO)C(=O)CCCn2nncc2CO[C@@H]1CN(C)C(=O)Nc1ccc(-c2cccs2)cc1 | 20.8% (inactive) | – |
| CCCN(C)C[C@H]1OCCCC[C@@H](C)Oc2ccc(NC(=O)c3ccccc3)cc2C(=O)N([C@H](C)CO)C[C@H]1C | 13% (inactive) | – |

| Compound | activity change, negative = inhibition | outcome |
| --- | --- | --- |
| CC(C)CC#Cc1ccc2c(c1)O[C@@H](CN(C)Cc1ccncc1)[C@H](C)CN([C@@H](C)CO)S2(=O)=O | 22.3% (inactive) | – |
| C[C@@H]1CN([C@H](C)CO)C(=O)c2cc(NC(=O)Nc3ccc(F)cc3)ccc2O[C@@H](C)CCCCO[C@H]1CN(C)C(=O)Nc1ccc(F)cc1 | 9.15% (inactive) | – |
| Cc1ccc(S(=O)(=O)N(C)C[C@H]2OCCCC[C@@H](C)Oc3ccc(NS(=O)(=O)c4ccc(F)cc4)cc3C(=O)N([C@@H](C)CO)C[C@H]2C)cc1 | 1.25% [at 30 µM] (inactive) | – |
| C[C@H]1CCCCO[C@@H](CN(C)C)[C@@H](C)CN([C@@H](C)CO)C(=O)c2cc(NC(=O)Nc3ccc(C(F)(F)F)cc3)ccc2O1 | 13.4% (inactive) | – |
| Cc1ccc(S(=O)(=O)Nc2ccc3c(c2)C(=O)N([C@@H](C)CO)C[C@@H](C)[C@@H](CN(C)Cc2ccc(C(F)(F)F)cc2)OCCCC[C@@H](C)O3)cc1 | -3.91% (inactive) | – |
| COc1ccccc1-c1ccc2c(c1)[C@H]1[C@H](CCN1S(=O)(=O)c1ccccc1F)[C@H](CO)N2 | 18.9% (inactive) | – |
| COc1ccccc1-c1ccc2c(c1)O[C@H](CN(C)Cc1ccc3c(c1)OCO3)[C@H](C)CN([C@@H](C)CO)S2(=O)=O | 22.5% (inactive) | – |
| COc1ccc(S(=O)(=O)N2CCCCN3[C@H](C2)[C@H](c2ccc(C#CC(C)C)cc2)[C@@H]3CO)cc1 | 8.61% (inactive) | – |
| C[C@@H]1CCCCO[C@H](CN(C)CC2CCCCC2)[C@H](C)CN([C@H](C)CO)C(=O)c2cc(NS(=O)(=O)c3ccc(Cl)cc3)ccc2O1 | 27.9% (inactive) | – |
| COc1ccc(S(=O)(=O)N(C)C[C@H]2Oc3ccc(NC(=O)Nc4ccc(C(F)(F)F)cc4)cc3CC(=O)N([C@H](C)CO)C[C@@H]2C)cc1 | 24.4% (inactive) | – |
| COc1ccc(S(=O)(=O)N2CCCCN3[C@H](C2)[C@@H](c2ccc(C#CC(C)C)cc2)[C@@H]3CO)cc1 | 29.5% (inactive) | – |
| COc1ccc(NC(=O)Nc2ccc3c(c2)CC(=O)N([C@@H](C)CO)C[C@@H](C)[C@@H](CN(C)Cc2ccc(Oc4ccccc4)cc2)O3)cc1 | 22.7% (inactive) | – |
| C[C@@H]1CCCCO[C@H](CN(C)Cc2ccc(Cl)c(Cl)c2)[C@@H](C)CN([C@@H](C)CO)C(=O)c2cc(NS(=O)(=O)c3ccc(Cl)cc3)ccc2O1 | 13.3% (inactive) | – |
| C[C@H](CO)N1C[C@H](C)[C@@H](CN(C)C(=O)Nc2ccc(F)cc2)OCc2ccccc2-c2c(n(C)c3ccccc23)C1=O | 26.6% (inactive) | – |
| C[C@H](CO)N1C[C@H](C)[C@H](CN(C)C(=O)NC2CCCCC2)Oc2cc(C#Cc3ccc(F)cc3)ccc2S1(=O)=O | 13.2% (inactive) | – |
| C[C@H]1CCCCO[C@H](CN(C)S(=O)(=O)c2ccc(Cl)cc2)[C@@H](C)CN([C@@H](C)CO)C(=O)c2cc(NS(=O)(=O)c3ccc(Cl)cc3)ccc2O1 | 17.4% (inactive) | – |
| C[C@@H]1CCCCO[C@H](CN(C)C(=O)Nc2ccc(C(F)(F)F)cc2)[C@H](C)CN([C@@H](C)CO)C(=O)c2cc(NS(=O)(=O)c3ccc(Cl)cc3)ccc2O1 | 21.9% (inactive) | – |
| C[C@H](CO)N1C[C@H](C)[C@@H](CN(C)Cc2ccc(Cl)c(Cl)c2)OCCCC[C@H](C)Oc2ccc(NC(=O)Nc3ccccc3)cc2C1=O | 7.72% (inactive) | – |
| C[C@@H]1CN([C@@H](C)CO)C(=O)c2cc(NC(=O)c3ccccc3)ccc2O[C@@H](C)CCCCO[C@H]1CN(C)Cc1ccc(C(F)(F)F)cc1 | -3.18% (inactive) | – |
| Cc1ccc(S(=O)(=O)Nc2ccc3c(c2)C(=O)N([C@H](C)CO)C[C@H](C)[C@H](CN(C)C(=O)c2ccccc2)OCCCC[C@H](C)O3)cc1 | 9.45% (inactive) | – |
